Reference: the supplement of paper PMC4166925
± gives the standard deviation of the averaged measurements. Whole data set: some 33,000 sequences, median “E-score (dimensionless, -0.5 to 0.5)” near -0.049, cut for the highest 2% near 0.37. The full list was thinned out, with the highest values kept by preference.

test system: T1, PmTbr T-box DNA-binding domain (GST fusion); assay: PBM E-score of 8-mer (E-score (dimensionless, -0.5 to 0.5)); Tbr is Tbrain of the sea star Patiria miniata (Pm) or the sea urchin Strongylocentrotus purpuratus (Sp); higher = stronger binding preference; conditions: the construct has about 5 more residues each side
T1 sequence: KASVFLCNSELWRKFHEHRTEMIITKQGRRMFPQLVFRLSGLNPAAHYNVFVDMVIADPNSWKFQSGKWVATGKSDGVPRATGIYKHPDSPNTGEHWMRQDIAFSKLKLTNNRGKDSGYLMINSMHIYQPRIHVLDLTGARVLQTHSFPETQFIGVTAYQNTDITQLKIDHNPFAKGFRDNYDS
Method: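 Universal protein-binding microarray (Agilent AMADID 016060, 60-bp probes with a 35-bp variable region) incubated with 200 nM GST-fused Patiria miniata Tbr T-box DNA-binding domain (residues 272-466) in PBS pH 7.5. Scored for every ungapped 8-mer (given with its reverse complement) by the Universal PBM Analysis Suite as E-score (modified Wilcoxon-Mann-Whitney enrichment, range -0.5 to 0.5; >0.45 counts as bound) and Z-score of median probe intensity. Two replicate arrays (datasets 1 and 2).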
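Further: 200 nM protein in PBS on universal arrays averaged over duplicate arrays.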

Sequence	PBM E-score of 8-mer
GTGTTAGA	0.419 ± 0.0094
CTCACGCC	0.3929 ± 0.00041
GCACCCTA	0.133 ± 0.089
CCCAAGGG	-0.052 ± 0.028
CTAGGCCC	-0.274 ± 0.082
GATAACGC	0.246 ± 0.0034
GAACTACA	0.0281 ± 0.036
ATGTCACC	0.385 ± 0.015
AAGTGTCT	0.329 ± 0.022
AAGGTTTC	0.0322 ± 0.0076
ATCACAAA	0.0643 ± 0.013
CGGCTGAG	-0.1 ± 0.073
GGCATTTA	0.00349 ± 0.0029
CCTAGATC	-0.0223 ± 0.021
GCTGACCC	-0.159 ± 0.14
AGTGTGCC	0.125 ± 0.0018
AACTTCAC	0.0623 ± 0.061
CACTTCCC	0.3321 ± 0.00048
AGCACCTA	0.435 ± 0.00088
ACACCCTA	0.383 ± 0.018
AATCACAA	0.199 ± 0.0027
GCGCGATA	0.337 ± 0.011
ACACCTAT	0.4662 ± 0.00073
ATGAGGTC	-0.00428 ± 0.033
GCTGTTAC	0.0246 ± 0.042
GATAGCAA	0.202 ± 0.052

Sequence	PBM E-score of 8-mer
TAGTGGGA	-0.0944 ± 0.019
AAATGTGT	0.432 ± 0.011
AATCTCTC	-0.0609 ± 0.011
CCTCGCAA	0.118 ± 0.0037
AATCGCAC	0.381 ± 0.0051
GGTGTCCA	0.294 ± 0.021
ATCACAGA	0.129 ± 0.011
ATGTCATA	-0.187 ± 0.0068
TGTGTTAA	0.365 ± 0.029
CGAAATTC	0.0215 ± 0.011
GCTCACAC	0.424 ± 0.01
CGGAGTCC	-0.183 ± 0.043
CCGCGAAA	0.305 ± 0.027
GATCGCAA	0.244 ± 0.013
AGGTGCCA	0.4761 ± 0.0036
AGAGTACC	-0.132 ± 0.064
ACTAGGTC	-0.143 ± 0.0081
ACCACACC	0.361 ± 0.023
CTCAAATA	-0.321 ± 0.072
AACCTCTA	-0.151 ± 0.025
ATTCGCAG	0.297 ± 0.024
CTCCTCAG	-0.0996 ± 0.015
AACGAGCC	-0.319 ± 0.096
AAGTGACG	0.4043 ± 0.003
CGTGATAA	0.251 ± 0.034
AGTTGCGG	0.0771 ± 0.12

Sequence	PBM E-score of 8-mer
CCCACTCG	0.0373 ± 0.049
AAACTTCT	-0.236 ± 0.043
AGACACCG	0.185 ± 0.012
AGACCTCT	-0.301 ± 0.015
AGAGGTGA	0.352 ± 0.015
ACGTGACG	0.346 ± 0.0083
AATTCACG	0.365 ± 0.0071
ACACCACT	0.254 ± 0.012
CACCTATA	0.377 ± 0.018
GTATTCGA	0.0428 ± 0.0073
AAGGGATT	-0.212 ± 0.11
ACACTTAG	0.416 ± 0.0068
CCACACAA	0.0617 ± 0.024
GTCACATA	0.263 ± 0.0064
CTGTCATA	0.151 ± 0.011
CCCACCCA	0.0945 ± 0.0051
ACACATCA	0.299 ± 0.017
ATGTCACA	0.375 ± 0.013
ATTGTGAG	0.2213 ± 0.00029
GTGTGTGA	0.41536 ± 0.00023
CGCTAACC	0.256 ± 0.017
CACGTGAC	0.315 ± 0.0075
CCCACCTC	0.2907 ± 0.0021
ACACCACA	0.377 ± 0.008
ATGCGTCA	0.161 ± 0.013
AACTGATG	0.0361 ± 0.047

Sequence	PBM E-score of 8-mer
CTAATAGC	0.0155 ± 0.017
CTGTTAGA	0.118 ± 0.0087
TCTTAGCA	0.2 ± 0.017
GTCGACAC	0.406 ± 0.013
TCACCTGA	0.353 ± 0.019
CACACCTG	0.478 ± 0.0049
CCCCTACG	-0.0948 ± 0.0047
CGCCCTAC	-0.103 ± 0.061
AGCAGAAC	-0.287 ± 0.013
ACCCTCAG	0.0121 ± 0.00031
GGTAACAC	0.43 ± 0.0044
GGTGCGGA	0.405 ± 0.015
GGTGCGAC	0.462 ± 0.017
GTGCGACA	0.412 ± 0.021
GGTGAACA	0.00576 ± 0.0094
GGCACCCA	0.217 ± 0.018
ACGAGGTA	-0.046 ± 0.031
GCTTGTCA	0.0851 ± 0.047
CTACATGA	-0.0685 ± 0.044
AGCATCCC	-0.136 ± 0.039
CCCTAGGG	-0.16 ± 0.025
CGAAGAGC	-0.116 ± 0.044
CAGTGTCA	0.31 ± 0.017
ACCGCAGA	-0.332 ± 0.019
AAAAGGTT	-0.0316 ± 0.041
GCGTGCCA	0.163 ± 0.015

Sequence	PBM E-score of 8-mer
TATAAGGA	-0.154 ± 0.073
CTAGTAAG	-0.0596 ± 0.04
TCCTATAA	-0.189 ± 0.068
TACCATAA	-0.0564 ± 0.0014
ACGAGAAC	0.0117 ± 0.058
CACCTCAG	0.42 ± 0.0057
CGCTCATA	-0.08565 ± 0.00083
CTGAGCAC	0.0183 ± 0.04
AACCCTGA	-0.108 ± 0.0053
CCTACCAG	0.00153 ± 0.031
GTGATTGA	0.125 ± 0.042
GAGACCTA	-0.16 ± 0.033
CACCGTCC	0.0123 ± 0.0021
ACCGACAA	-0.0367 ± 0.05
GTGTGCCA	0.237 ± 0.025
GCTGTGAA	0.3817 ± 0.0019
CACCTGAA	0.312 ± 0.0079
AGTGTTAT	0.397 ± 0.016
TCCGCACA	0.104 ± 0.058
AGCCTCCT	-0.194 ± 0.057
CCACATTC	0.104 ± 0.038
CACGTGTC	0.385 ± 0.0079
ACACATAG	0.268 ± 0.022
AGTCGCAA	0.147 ± 0.026
CGCTTGAG	-0.0499 ± 0.011
CCTGTTAA	0.185 ± 0.023

Sequence	PBM E-score of 8-mer
AGACAGGC	-0.103 ± 0.03
CACACACC	0.428 ± 0.021
GAGAACCC	-0.0803 ± 0.011
CTGCTAAA	0.21 ± 0.071
AGAGAAAG	0.0684 ± 0.065
AAACCTAA	-0.0751 ± 0.036
AGTGCGAT	0.427 ± 0.0052
AATGTTCC	-0.191 ± 0.0029
ACTTCTCC	-0.0311 ± 0.0014
CCGTTGGC	0.151 ± 0.01
GAGTGCCA	0.242 ± 0.0057
TACCTACA	-0.2971 ± 0.00036
CCCACACG	0.0862 ± 0.0074
CAACCGTG	0.216 ± 0.013
CGATGTGA	0.228 ± 0.018
CTGTTAAC	0.281 ± 0.055
ATTAGGTC	-0.153 ± 0.013
AGCCCCAG	-0.138 ± 0.057
GAGGTGGC	0.372 ± 0.036
CAAGGTGC	0.4331 ± 0.00078
TGCGAAAA	0.391 ± 0.03
GACTTGGA	-0.167 ± 0.064
GTATCTCA	0.138 ± 0.024
CGATGTTA	-0.192 ± 0.016
TACACTCA	-0.0251 ± 0.036
GACAGGCA	-0.0532 ± 0.041

Sequence	PBM E-score of 8-mer
CAGCACAG	-0.0973 ± 0.029
ACTCGCCA	0.144 ± 0.015
ACACCGGT	0.22015 ± 2.8e-05
CTTTTCTA	0.0811 ± 0.085
CATCCTCA	-0.0261 ± 0.11
AGCTTCAT	-0.00536 ± 0.11
ACTCTCCG	-0.0258 ± 0.0077
GCTCGCAA	0.242 ± 0.015
TCACCACA	0.204 ± 0.054
GATGCCAC	0.182 ± 0.072
ACTAGGTG	0.425 ± 0.012
GCATCTGA	-0.0824 ± 0.1
CACTGTGG	-0.16 ± 0.098
TCGTGACA	0.358 ± 0.017
ACCCATAT	0.0957 ± 0.013
CTGGTGAC	0.221 ± 0.045
ATTCCCAG	-0.25 ± 0.009
GCTGTTGA	0.0473 ± 0.023
CTCGAAGC	-0.0159 ± 0.011
GTCACACA	0.3901 ± 0.0019
ACACATTC	0.387 ± 0.016
